D2 ag-1 = HTS Assay for Allosteric Agonists of the Human D2 Dopamine Receptor: Primary Screen for Agonists | 0.53% of 340,000 active | HEK293 T-REx D2 cells, calcium flux agonist mode | activation, % at 2 µM | AID 485358, 2010 | D(2) dopamine receptor (Homo sapiens), P14416;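 active means activation over 3 SD above normal in the single-dose calcium agonist read, cut at about 30% in these data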; further: 0% is about no effect
Target sequence (P14416 whole entry, looked up): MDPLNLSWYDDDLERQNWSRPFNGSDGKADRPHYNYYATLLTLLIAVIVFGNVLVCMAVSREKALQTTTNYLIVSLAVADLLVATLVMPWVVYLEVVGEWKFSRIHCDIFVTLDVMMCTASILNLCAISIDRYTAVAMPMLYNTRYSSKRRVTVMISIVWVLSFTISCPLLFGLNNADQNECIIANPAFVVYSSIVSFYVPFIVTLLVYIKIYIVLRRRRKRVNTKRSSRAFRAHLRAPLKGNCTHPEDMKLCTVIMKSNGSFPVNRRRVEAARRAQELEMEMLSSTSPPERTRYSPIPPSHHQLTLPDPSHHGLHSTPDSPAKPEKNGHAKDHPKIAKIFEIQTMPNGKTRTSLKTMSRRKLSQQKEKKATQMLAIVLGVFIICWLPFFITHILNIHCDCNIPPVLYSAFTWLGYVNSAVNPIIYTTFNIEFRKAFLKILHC
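In this primary screen, compounds producing a positive calcium signal within 180 s of addition to tetracycline-induced, force-coupled HEK293 Trex D2 cells are flagged; cells are dye-loaded with a no-wash calcium kit beforehand.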
D2 PAM-1 = Beta-Arrestin HTS for Positive Allosteric Modulators of the Human D2 Dopamine Receptor: Potentiators; D(2) dopamine receptor (Homo sapiens), P14416; DiscoveRx D2 beta-arrestin cells, luminescence, 90 min; 100% = 57 uM dopamine signal; potentiation, % (test concentration not listed); 0.23% of 360,000 active; in the data active means potentiation above about 50%
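PathHunter beta-arrestin assay in DiscoveRx D2 cells. Compounds were added with an EC20 of dopamine (50 nM final) for 90 min at 37 deg C. Luminescence was read 1 h after detection reagent, with 57 uM dopamine as the EC100 control.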
D2 antagonist = HTS Assay for Allosteric Antagonists of the Human D2 Dopamine Receptor: Primary Screen for Antagonists. D(2) dopamine receptor (Homo sapiens), P14416. HEK293 TREx D2 cells, calcium flux, dopamine EC80. inhibition, % at 10 µM. 2% of 340,000 active. AID 485344, 2010; in the data active means inhibition above about 30%; inactive means below that, where a call was filed; further: 0% is about no effect
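Calcium flux kinetic readout in an inducible HEK293 TREx D2 line plated overnight at 30 C. After 180 s compound exposure, an EC80 dopamine challenge follows with another 180 s kinetic read to detect antagonism.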
D2 ag-2 = Beta-Arrestin HTS for Positive Allosteric Modulators of the Human D2 Dopamine Receptor: Agonists | D(2) dopamine receptor (Homo sapiens), P14416 | DiscoveRx PathHunter D2 beta-arrestin, luminescence, 90 min; 100% = 57 uM dopamine signal | activation, % (test concentration not listed) | 0.084% of 360,000 active; in the data active means activation above about 40%
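Agonist mode: compounds alone added to overnight-plated D2 PathHunter cells for 90 min at 37 C, with 57 uM final dopamine (EC100) defining full response. Beta-arrestin recruitment detected by chemiluminescent reagent, read after 1 h at ambient temperature.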
D2 PAM-2 = HTS Assay for Positive Allosteric Modulators of the Human D2 Dopamine Receptor: Primary Screen for Potentiators; 0.34% of 340,000 active; HEK293 T-REx D2, calcium flux, EC20 dopamine potentiation; D(2) dopamine receptor (Homo sapiens), P14416; potentiation, % at 10 µM;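 active means potentiation over 3 SD above the plate norm, cut at about 30% in these data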; further: 0% is about no effect
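Potentiation of an EC20 dopamine calcium response measured kinetically over 180 s, after a preceding 180 s compound-only read flagging agonists. Cells: inducible Hek293 Trex D2 line, 4000/well, cultured overnight at 30 C before dye loading.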
Starred values were filed as active, the others as inactive; ? = inconclusive; nt = no result shown. The list is not random: actives were taken first. Their share in the collection is about 2.4%.

SMILES | D2 ag-1 | D2 PAM-1 | D2 antagonist | D2 ag-2 | D2 PAM-2
Cc1ccc(OCCCN(C)C)c(Br)c1 | 0 | -18 | 37* | -2 | 8
CS(=O)(=O)Oc1ccc(/C=N/NC(=O)c2ccncc2)cc1 | nt | -2 | nt | 3 | nt
O=C(NC(=S)Nc1ccc2c(c1)C(=O)c1ccccc1C2=O)c1ccc(F)cc1 | 0 | nt | 2 | nt | 2
Cc1ccc(S(=O)(=O)NCCSc2ncccn2)cc1 | 0 | -4 | 86* | -7 | -34
CCNC(=S)N(CCCN(C)C)Cc1cc2cc3c(cc2[nH]c1=O)OCCO3 | 0 | 1 | 0 | 1 | -10
O=C(CCC(=O)Nc1ccccc1)N/N=C/C=C/c1ccccc1 | 0 | -2 | 30* | 1 | -10
CCOc1cccc(-c2c(C(=O)N/N=C/c3ccncc3)nnn2-c2nonc2N)c1 | -1 | 0 | -3 | 4 | 0
C/C(=N/NC(=O)c1ccc(Br)o1)c1ccncc1 | -1 | -11 | 38* | -4 | -1
N#Cc1c(F)cccc1N1CCOCC1 | 0 | -20 | -30 | -6 | 35*
CCC(C)NCCOc1cc(C)cc(C)c1C (configuration not stated) | 1 | -15 | 51* | -6 | -20
COc1ccc(NC(=O)c2cc(-c3ccccc3Cl)on2)cc1 | 1 | -50 | 4 | -5 | -13
CC(=O)Nc1ccc(NC(=O)C2CCCN(S(=O)(=O)c3ccc(-n4cnnn4)cc3)C2)cc1 (configuration not stated) | 5 | 2 | 12 | -6 | nt
Cc1cccc(N2CCN(C(=O)CNC(=O)C3CCCCC3)CC2)c1C | 1 | 14 | 1 | 2 | -4
COc1ccc(NC(=O)CN(C)C(=O)CN2C(=O)c3ccc([N+](=O)[O-])cc3C2=O)cc1 | 1 | 66* | 0 | 11 | -5
Cc1cccc(NC(=S)NC2CC3CCCC(C2)N3Cc2ccccc2)c1C (configuration not stated) | 0 | -21 | 105* | -2 | -28
N#Cc1ccc(CSc2nc(N)cc(=O)[nH]2)cc1 | -1 | -13 | -1 | 0 | 2
Cc1cc(=O)n2[nH]c(C)c(-c3ccccc3)c2n1 | 3 | -36 | 6 | -4 | -16
COC(=O)c1cc(NC(=O)CSC2=NCCS2)cc(C(=O)OC)c1 | 0 | -4 | 3 | -1 | 0
CCOc1ccc(Nc2oc(/C=C/c3ccc(OC)c(OC)c3)nc2C#N)cc1 | -1 | nt | nt | nt | -1
CC(C)(C)OC(=O)NCCCCCNC(=O)c1nc[nH]c1C(=O)NCC(=O)OCc1ccccc1 | nt | 52* | nt | ? | nt
COc1ccc(CCNC(=O)C2Cc3ccccc3C(=O)O2)cc1 (configuration not stated) | 1 | -4 | 8 | -1 | 9
COc1ccc(C(=O)NC2CC3CCCC(C2)N3Cc2ccccc2)cc1 (configuration not stated) | 0 | -11 | 82* | 2 | -22
CCOC(=O)c1c(S(=O)(=O)NCCc2cccs2)c(C)n(C)c1C | 0 | -7 | -2 | -6 | 9
CC(=O)Nc1ccc(NC(=O)CSc2ncnn2-c2ccccc2)cc1 | 0 | 5 | 15 | -2 | 31*
C=CCc1ccc(OCC(O)CN2CCN(c3ccccc3OC)CC2)c(OC)c1 (configuration not stated) | -1 | -12 | 7 | 5 | 7
Cc1onc(-c2ccccc2)c1C(=O)NNC(=S)NC(=O)c1ccc(Cl)cc1Cl | 32* | -13 | 30* | -3 | -4
Cc1ccc(S(=O)(=O)N[C@H](C(=O)N2CCC(C(=O)N[C@@H](CCC(N)=O)C(=O)O)CC2)C(C)C)cc1 | nt | -31 | nt | -3 | nt
COc1cc(-c2coc3c(C(=O)NCc4ccc(OC)c(OC)c4)cccc23)ccc1O | nt | -7 | nt | 68* | nt

Screening data (PubChem)
